Bioassay records deposited in PubChem by National Center for Advancing Translational Sciences (NCATS).
TGFb SMAD3 inh – TGF-b pathway inhibition. HepG2 CAGA-GFP TGF-b/SMAD3 reporter, GFP fluorescence, 18 h; TGF-beta stimulated, 500 pg/mL final. Potency, µM (titrated, usually from 46.1 µM), for inactives: top-dose activity, negative = inhibition, hits mostly inhibitors. actives 1.2% (n = 410,000); further: on the % scale 0 is the no-effect control and ±100 the full control effect; nearly all actives have a fitted effect of over 65% in size
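Inhibition of TGF-beta-driven CAGA-GFP reporter expression in HEPG2 cells is measured by cellular GFP fluorescence after 18 h stimulation with 500 pg/mL recombinant TGF-beta in 1% FBS medium at 37 degrees C.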
ATXN2 expr inh – inhibitors of ATXN2 expression. HEK-293 ATXN2-luciferase reporter, luminescence, 24 h. Potency, µM (top dose mostly 57 µM), for inactives: top-dose activity change, negative = inhibition, hits mostly inhibitors. actives 0.72% (n = 360,000); further: on the % scale 0 is the no-effect control and ±100 the full control effect; nearly all actives have a fitted effect of over 55% in size
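qHTS (up to 57 uM final) was run with 24 h compound exposure of reporter cells at 37 °C. Each well was multiplexed: SteadyGlo luminescence measured ATXN2-luciferase expression after a fluorogenic Gly-Phe-AFC viability readout (25 uM final).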
Apoferritin bind – candidate novel general anesthetic via apoferritin binding | apoferritin/1-aminoanthracene competitive binding, fluorescence | Potency, µM (doses to about 77.5 µM), for the others: at the highest dose activity change, negative = displacement, actives largely listed as inhibitors | actives 0.074% (n = 350,000) | AID 485281; further: on the % scale 0 is the no-effect control and ±100 the full control effect; nearly all actives have a fitted effect of over 20% in size
Target sequence (P02791 2-175 limits assumed): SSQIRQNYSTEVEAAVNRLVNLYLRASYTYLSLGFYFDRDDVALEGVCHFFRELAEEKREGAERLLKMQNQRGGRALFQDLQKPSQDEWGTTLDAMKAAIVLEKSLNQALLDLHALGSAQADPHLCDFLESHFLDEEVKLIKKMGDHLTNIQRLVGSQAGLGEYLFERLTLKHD
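Steps: apoferritin (10 uM) was premixed with half-saturated 1-AMA in PBS, compounds were pin-transferred, plates stood 10 min at room temperature, fluorescence was read at 380/535 nm, and curves were fitted with a Hill equation.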
ATXN viability – viability counter-screen for ATXN expression inhibitors | actives 0.49% (n = 400,000) | S2 cells (HEK-293 line with an ATXN2-luciferase reporter) viability, CellTiter-Fluor protease fluorescence, 24 h | Potency, µM (series often up to 56.7 µM), usual class: cytotoxic; further: nearly all actives have a fitted effect of over 40% in size
HepG2 tox-1 – counter-screen for TGF-b inhibitors: cytotoxicity in HepG2 cells. HepG2 CAGA-GFP viability, ATP luminescence, 18 h. Potency, µM (highest dose often 46.1 µM), without a hit: top-dose activity change, negative = cytotoxicity, hits mostly cytotoxic. actives 0.76% (n = 410,000). AID 588856
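HepG2 CAGA-GFP cells (1000/well, DMEM with 1% FBS) received compound, then TGF-beta at 500 pg/mL final, and were incubated 18 hours at 37 degrees C. Viability was read by CellTiter-Glo luminescence. Media-only wells were set as complete cell-killing and DMSO as no toxicity.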
TGFb confirm – confirmation of TGF-b signaling inhibitors in HepG2 reporter cells; AID 720534; Potency, µM (titrated, usually from 46.1 µM), without a hit: at the highest dose activity, negative = inhibition, actives largely listed as inhibitors; HepG2 CAGA-GFP TGF-b reporter, GFP fluorescence, 18 h; cells stimulated with TGF-beta, 500 pg/mL; shares compounds with TGFb SMAD3 inh; actives 63% (n = 1,600); further: on the % scale 0 is the no-effect control and ±100 the full control effect; nearly all actives have a fitted effect of over 65% in size
HepG2 tox-2 – toxic to HepG2 cells in TGF-b counterscreen. Potency, µM (highest dose often 46.1 µM), without a hit: at the top dose activity, negative = cytotoxicity, usual class: inhibitors. actives 27% (n = 1,600). shares compounds with TGFb SMAD3 inh. AID 720535. HepG2 CAGA-GFP viability, ATP luminescence, 18 h; cells stimulated with TGF-beta, 500 pg/mL; further: on the % scale 0 is the no-effect control and ±100 the full control effect; nearly all actives have a fitted effect of over 70% in size
TGFb CCL64 inh – TGF-b inhibition, CCL64 orthogonal assay; shares compounds with TGFb SMAD3 inh; CCL64 CAGA-GFP reporter, TGF-b stimulated, GFP fluorescence, 18 h; Potency, µM (highest dose often 46.1 µM), inactives show at the highest dose activity, negative = inhibition, usual class: inhibitors; actives 41% (n = 1,600); further: nearly all actives have a fitted effect of over 65% in size
TGFb COP inh – blocks TGF-b signaling in HepG2 COP reporter | Potency, µM (top dose mostly 46.1 µM), without a hit: at the top dose activity, negative = inhibition, most hits filed as inhibitors | HepG2 COP-GFP TGF-b reporter, GFP fluorescence, 18 h; cells stimulated by added recombinant TGF-beta | actives 3% (n = 1,600) | shares compounds with TGFb SMAD3 inh; further: nearly all actives have a fitted effect of over 70% in size
* marks the source's active call; other numbers are inactive results; i = inactive; ? = inconclusive; · = not tested or not shown; [ ] = dose if it differs, or a comment. Most compounds without a hit are left out; they make up all but 2.4% or so of the library. The call rests on the fitted dose curve; in most records, active means well fitted curve in the direction sought with a large enough effect; inconclusive means small, poorly fitted or top-dose-only effect, or another doubt; inactive means no such curve, though single readings can be large; an effect the other way counts as inactive or inconclusive. Potency means the concentration at half of the fitted maximal effect.

SMILES	TGFb SMAD3 inh	ATXN2 expr inh	Apoferritin bind	ATXN viability	HepG2 tox-1	TGFb confirm	HepG2 tox-2	TGFb CCL64 inh	TGFb COP inh
O=C(COc1ccccc1[N+](=O)[O-])N1CCCc2ccccc21	0%	1%	-26%	i	4%	·	·	·	·
Cc1cc(C(=O)N[C@H](c2ccccc2)[C@@]2(C)C[C@@H]2[C@@H](C)C(=O)Nc2ccc3ccccc3c2)n(C)n1	?	-1%	-10%	?	-37%	·	·	·	·
Cc1cccnc1-c1cccc2c1OC(CNC(=O)C(=O)c1ccccc1)C2 (stereo not given)	·	·	·	i	·	·	·	·	·
O=C(C[n+]1ccccc1Br)c1ccc(Cl)cc1	28%	·	·	·	8%	·	·	·	·
CC(=O)Nc1ccc2nc(NC(=O)c3ccc([N+](=O)[O-])o3)sc2c1	5µM*	3%	-1%	i	0%	1.8µM*	21µM*	?	21%
CCOc1ccc(CCNC(=O)c2ccc3ccccc3n2)cc1OCC	-5%	4%	?	i	-26%	·	·	·	·
Nc1cc2[nH]c(=O)c3ccccc3c2cc1Br	0.32µM*	1%	·	i	-21%	?	1.5µM*	7%	59%
CC(C)(C)c1ccc(C(=O)N2CCC3(CC2)CC3C(=O)NCCc2ccccn2)cc1 (stereo not given)	·	·	·	i	·	·	·	·	·
NC(=O)c1ccc(N(C(N)=O)c2c(F)cccc2F)nc1-c1ccc(F)cc1F	·	-17%	·	·	·	·	·	·	·
CCCCC(=O)Nc1sc2c(c1-c1nc3ccccc3s1)CCN(C(C)=O)C2	·	·	-18%	·	·	·	·	·	·
COc1ccc(-c2ccccc2C2NC(C(=O)O)CCC2C)cc1 (stereo not given)	·	·	-1%[15.3 µM]	·	·	·	·	·	·
COc1cccc(CN2CC(C(=O)NCCSc3nnnn3C)CCC2=O)c1 (stereo not given)	-13%	0%	-4%	i	8%	·	·	·	·
O=C(COC(=O)CC(c1ccccc1)c1ccccc1)NCc1ccc(Cl)cc1	11µM*	-19%	48%	i	-7%	?	?	?	27%
Cc1ccc2nc(CS)[nH]c2c1	-9%	·	·	·	-53%	·	·	·	·
O=C(CSc1cccc[n+]1[O-])Nc1ccccc1Oc1ccccc1	?	-43%	-3%	i	-22%	-10%	6%	4%	-4%
Cc1ccc(CNc2ccc(O)cc2)cc1	10µM*	7%	-2%	i	-103%	23µM*	?	?	?
